The source of these data is PubChem BioAssay.

Molecules are shown by their SMILES.

The target in the experiment is Epidermal growth factor receptor (Homo sapiens) (UniProt P00533). In words: compounds binding epidermal growth factor receptor – biochemical, small-molecule microarray, 635 nm fluorescence, primary screen (AID 1104).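 Also: score merges 667 nm emission intensity with spot signal to noise over triplicate slides.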 To be noted: EGFR binding, higher = more signal.
Chain of Epidermal growth factor receptor (Homo sapiens) (P00533 whole entry, looked up): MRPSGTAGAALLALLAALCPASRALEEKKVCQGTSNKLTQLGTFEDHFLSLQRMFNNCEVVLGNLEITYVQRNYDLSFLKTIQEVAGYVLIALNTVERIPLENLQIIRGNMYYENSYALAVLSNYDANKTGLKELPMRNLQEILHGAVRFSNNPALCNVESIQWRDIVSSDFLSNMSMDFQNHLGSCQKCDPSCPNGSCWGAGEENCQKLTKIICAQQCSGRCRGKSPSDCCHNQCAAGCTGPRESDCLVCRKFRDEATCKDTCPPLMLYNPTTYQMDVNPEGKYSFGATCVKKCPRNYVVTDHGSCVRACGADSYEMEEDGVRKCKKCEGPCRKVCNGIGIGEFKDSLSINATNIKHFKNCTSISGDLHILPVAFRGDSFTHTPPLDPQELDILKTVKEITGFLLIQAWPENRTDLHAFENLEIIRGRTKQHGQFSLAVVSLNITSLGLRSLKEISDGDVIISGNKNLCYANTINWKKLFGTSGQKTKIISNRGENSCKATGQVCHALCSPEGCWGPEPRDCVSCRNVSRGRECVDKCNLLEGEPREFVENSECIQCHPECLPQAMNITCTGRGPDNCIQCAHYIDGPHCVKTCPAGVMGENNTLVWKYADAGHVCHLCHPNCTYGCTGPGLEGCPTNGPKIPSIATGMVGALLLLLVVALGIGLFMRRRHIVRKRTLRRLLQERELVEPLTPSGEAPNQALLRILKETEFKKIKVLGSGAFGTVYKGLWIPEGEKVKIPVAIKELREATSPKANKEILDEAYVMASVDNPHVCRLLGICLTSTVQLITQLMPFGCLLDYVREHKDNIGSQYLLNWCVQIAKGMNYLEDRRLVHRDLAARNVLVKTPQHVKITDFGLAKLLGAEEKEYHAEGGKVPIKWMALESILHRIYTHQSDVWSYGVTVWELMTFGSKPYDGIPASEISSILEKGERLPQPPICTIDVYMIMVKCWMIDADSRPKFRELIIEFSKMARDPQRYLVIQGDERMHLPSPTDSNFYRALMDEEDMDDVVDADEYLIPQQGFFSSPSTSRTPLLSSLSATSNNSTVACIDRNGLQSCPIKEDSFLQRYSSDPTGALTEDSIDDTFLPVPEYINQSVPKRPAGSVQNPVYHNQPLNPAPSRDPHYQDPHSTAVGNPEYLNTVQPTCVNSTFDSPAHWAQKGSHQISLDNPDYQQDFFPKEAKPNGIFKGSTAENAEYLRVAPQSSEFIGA
Regarding `CCOC(=O)C[C@H]1[C@H](OC(=O)c2ccccc2-c2ccccc2)[C@@H](NC(=O)c2ccc3ccccc3n2)c2cc(OCCCO)ccc2N1C(=O)Cc1ccc(OC)cc1`, the composite z-score was found to be 0.238.

As to `CC(C)c1ccc(NN2C(C(O)c3ccc(C#N)cc3)C=CC3C(=O)N(c4ccccc4)C(=O)C32)cc1` (stereo not given), the composite z-score is 0.397.

The compound `CCC#CCN(Cc1ccccc1Br)[C@H](/C=C/C1CC1)[C@@H](O)Cc1ccccc1` displayed a composite z-score of -1.03.

For the compound `C=C[C@@H](OC)[C@H](OC(=O)Nc1ccc(OC)cc1)c1ccc(O)c(F)c1`, the composite z-score is -0.459.

On to `C=CCC(OC(C)=O)[C@@H]1[C@@H](N(Cc2ccc(-c3cccc(C(F)(F)F)c3)o2)C(=O)c2ccc(-c3ccccc3)cc2)c2cc(OCCCO)ccc2N1C(=O)Cc1ccc2ccccc2c1` (stereo not given in full), for which the composite z-score was -0.782.

In the case of `CCOC(=O)C1=C[C@@H](c2ccccc2)N(S(=O)(=O)c2ccc(C)cc2)[C@H]1c1ccc(OC)cc1`, the composite z-score is 0.561.

In the case of `CS(=O)(=O)CCOC(=O)C1=CC(CCCO)=CC(c2ccc(CN3CCCC3)cc2)N(Cc2sc3ccccc3c2Cl)C=C1C(=O)OCCS(C)(=O)=O` (stereo not given), the composite z-score turned out to be 0.558.

The compound `CCOC(=O)C[C@H]1[C@H](OC(=O)Cc2ccc3c(c2)OCO3)[C@@H](NC(=O)c2ccc3ccccc3n2)c2cc(OCCCO)ccc2N1C(=O)c1ccc2ccccc2n1` displayed a composite z-score of 0.267.

For `C=CCC(OC(C)=O)[C@@H]1[C@@H](N(Cc2ccc(-c3ccccc3)cc2)C(=O)c2ccc(-c3ccccc3)cc2)c2cc(OCCCO)ccc2N1C(=O)c1ccc2ccccc2c1` (stereo not given in full), the composite z-score was -0.175.

`Cc1ccc(NN2C(C(O)c3c(F)cccc3Cl)C=CC3C(=O)N(C4CCCCC4)C(=O)C32)cc1` (stereo not given) came in with a composite z-score of -0.184.
